Test results reported in PubChem BioAssay (Tox21).
Values without a mark were called inactive. The source made the active and inactive calls. Calls follow the shape of the dose curve; as a rule, active = well fitted curve in the direction sought with a large enough effect in the repeat runs; inconclusive = weak or mixed curves; inactive = flat fitted curve, though single readings scatter.

Test: qHTS assay to test for compound auto fluorescence at 535 nm (green) in HEK293 cell free culture (AID 720682)
Conditions: cell-free medium, green autofluorescence 485/535 nm, hits give high values; series mostly up to 91.3 µM; activity change: at the top concentration
Text: U.S. Tox21 Program National Center for Advancing Translational Sciences [NCATS] NIH Chemical Genomics Center [NCGC] U.S. Environmental Protection Agency [EPA] National Institutes of Environmental Health Sciences [NIEHS] National Toxicology Program [NTP] U.S. Food and Drug Administration [FDA] Tox21 Assay Overview: Compound auto fluorescence often interferes with screening of the compound library against various biological targets and signaling pathways. Some of these compounds may have fluorophoric properties. Such properties may interfere with the assay outputs resulting in false positives and/or negatives. To decrease such complications and ensure the compound activities are relevant in terms of biological response, the Tox21 10K compound library was screened for auto fluorescence. From the fluorophores used as reporter signals in our screening assays, the auto fluorescence equivalencies of compounds against three fluorophores have been evaluated: Triamterene, Fluorescein and Rose Bengal sodium for blue, green and red fluorescence, respectively. The fluorescence intensities were measured using Excitation/Emission wavelengths at 405/460nm, 485/535nm and 540/590nm for blue, green and red labels, respectively. This assay includes the green fluorescence data.
Tox21 Assay Protocol Summary: 5 uL of culture medium (DMEM containing 10% FBS) per well was dispensed into black wall/clear bottom 1536-well plates using a Multidrop Combi Dispenser (ThermoFisher Scientific, Waltham, MA). After 23 nL compound or DMSO vehicle was transferred into assay plate by a pintool work station (Kalypsys, San Diego, CA), fluorescence intensities in the assay plates were measured by an Envision (PerkinElmer, Shelton, CT) plate reader using three labels for measuring blue, green and red fluorescence at […] 460, 535 and 590nm respectively.
% is scaled to controls: 0 for no effect and ±100 for the full control effect.

| Compound | activity change | outcome |
| --- | --- | --- |
| O=C(Cl)c1cc(Cl)cc(Cl)c1 | -0.131% [at 95.7 µM] |  |
| C=CC(=O)NC(C)(C)C | -0.0879% |  |
| COC(=O)Cc1cccc2ccccc12 | 0.0706% |  |
| CCCCC(CC)COCCC#N (stereo not given) | -0.012% |  |
| CC1(C)[C@@H]2CC[C@]3(C2)[C@@H]1C(=O)CCC3(C)C | 0.0349% |  |
| CCCCCCCCCCCCCCCCCCCl | 0.0076% [at 3.72 µM] |  |
| COc1ccc(C(=O)c2ccc(C)cc2)c(O)c1 |  | inactive |
| Cc1cc(N)n(-c2ccccc2)n1 | -0.0519% |  |
| C=C[Si]1(C)O[Si](C)(C=C)O[Si](C)(C=C)O[Si](C)(C=C)O1 (stereo not given) | 0% |  |
| O=C1c2ccccc2C(=O)c2c1ccc(O)c2O | 0.066% [at 46 µM] |  |
| C=CC(O)CCCCC (stereo not given) | -0.171% |  |
| O=C(O)c1ccccc1[N+](=O)[O-] | -0.0258% |  |
| N#C[C@@H]1CC(F)(F)CN1C(=O)CNC1CC2CCC(C1)N2c1ncccn1 (stereo not given in full) | 0.207% |  |
| Nc1ccc(F)cc1F | -0.356% [at 95.7 µM] |  |
| Clc1cccc(C(c2ccc3nc[nH]c3c2)n2ccnc2)c1 (stereo not given) | -0.14% [at 46 µM] |  |
| C=CC(C)(O)CC/C=C(/C)CCC=C(C)C (stereo not given) | 0.0036% |  |
| O=C(O)c1ccc2c(c1)nc(C(=O)NC1CCN(C3CC3)CC1)n2Cc1cc(-c2ccc(Cl)s2)on1 | -0.024% [at 18.6 µM] |  |
| CO[C@@H]1[C@@H](O[C@@H]2O[C@H](C)[C@@H](O[C@H]3C[C@@](C)(O)[C@@H](O)[C@H](C)O3)[C@H](N(C)C)[C@H]2O)[C@@H](CC=O)C[C@@H](C)[C@@H](O[C@@H]2CC[C@H](N(C)C)[C@@H](C)O2)/C=C/C=C/C[C@@H](C)OC(=O)C[C@H]1OC(C)=O | 0.0494% [at 46 µM] |  |
| Cc1nc2sccn2c(=O)c1CCN1CCC(=C(c2ccc(F)cc2)c2ccc(F)cc2)CC1 | -0.124% [at 46 µM] |  |
| CCOCCn1c(N2CCCN(C)CC2)nc2ccccc21 | 0.0183% [at 46 µM] |  |

| Compound | activity change | outcome |
| --- | --- | --- |
| CC(C)(C)N | 0.101% |  |
| Oc1ccc(Oc2ccccc2)cc1 | -0.0168% |  |
| [O-][n+]1ccc(Cl)cc1 | -0.106% [at 95.7 µM] |  |
| CCOC(=O)CC(O)(CC(=O)OCC)C(=O)OCC | -0.0644% |  |
| O=C1OC(=O)C2CC=CCC12 (stereo not given) | 0.0803% |  |
| CC(C)Oc1ccccc1O | -0.139% |  |
| CCC(C)CCCC(C)(C)O (stereo not given) | -0.057% |  |
| C/C(=C(\CCO)SS/C(CCO)=C(\C)N(C=O)Cc1cnc(C)nc1N)N(C=O)Cc1cnc(C)nc1N | -0.0104% [at 46 µM] |  |
| CC(=O)OCC(=O)[C@@]1(O)CC[C@H]2[C@@H]3CCC4=CC(=O)C=C[C@]4(C)[C@@]3(F)[C@@H](O)C[C@@]21C | 0.114% [at 18.6 µM] |  |
| Clc1ccccc1-c1nc(-c2ccncc2)no1 | 0.0038% [at 46 µM] |  |
| O=C(O)CNc1ccccc1 | -0.0499% |  |
| O=C(O)c1cccc(C(=O)O)c1C(=O)O | 0.0071% |  |
| O=C(OC1C[C@H]2CC[C@@H](C1)[N+]21CCCC1)C(O)(c1ccccc1)c1ccccc1 (stereo not given in full) | -0.0719% [at 46 µM] |  |
| NC(=O)c1ccccc1C(N)=O | 0.0522% |  |
| CC(CN=Cc1ccccc1O)N=Cc1ccccc1O (stereo not given) | 0.0474% |  |
| C/C=C1\[C@H]2C=C(C)C[C@]1(N)c1ccc(=O)[nH]c1C2 | -0.0178% [at 46 µM] |  |
| O=C(O)c1ccncc1 | 0.151% [at 95.7 µM] |  |
| CCC1=C(C)CN(C(=O)NCCc2ccc(S(=O)(=O)NC(=O)NC3CCC(C)CC3)cc2)C1=O (stereo not given) | -0.0067% [at 46 µM] |  |
| Cc1ccc2c(Cl)cc(Cl)c(O)c2n1 | 0.0344% [at 46 µM] |  |
| CCOc1ccc2c(c1)C(C)CC(C)(C)N2 (stereo not given) | 0.0823% |  |
